These results are taken from PubChem BioAssay (EPA / NIEHS).

Each structure is given as a SMILES string. Values joined by “and” are separate entries in the source; they are usually repeats but may differ in a detail not shown here. Equal values may be shown once. More than one record can exist for a structure, and the calls need not agree. Active and inactive are the calls of the source. Rule for the calls: active = hit-call score of the fitted dose curve at least 0.9, where 1 is the maximum; inactive = score below 0.9.

The assay is described as follows: ATG_NRF2_ARE_CIS: Attagene CIS-FACTORIAL HepG2 Assay for human Nuclear Factor Erythroid 2 Related Factor 2 (NFR2) response to Antioxidant Response Elements (ARE) (AID 2282992). As to conditions: HepG2 Attagene ARE/NRF2 reporter, transcription factor activity; actives raise or lower the signal. Here is the method: ATG_CIS is a cell-based, multiplexed-readout assay that uses HepG2, a human liver cell line, with measurements taken at 24 hours after chemical dosing in a 24-well plate.ATG_NRF2_ARE_CIS is one of 52 assay component(s) measured or calculated from the ATG_CIS assay. It is designed to make measurements of mRNA induction, a form of inducible reporter, as detected with fluorescence intensity signals by Reverse transcription polymerase chain reaction (RT-PCR) and Capillary electrophoresis technology.Data from the assay component ATG_NRF2_ARE_CIS was analyzed into 1 assay endpoint. This assay endpoint, ATG_NRF2_ARE_CIS, was analyzed with bidirectional fitting relative to DMSO as the negative control and baseline of activity. Using a type of inducible reporter, measures of mRNA for gain or loss-of-signal activity can be used to understand the reporter gene at the transcription factor-level as they relate to the gene NFE2L2. Furthermore, this assay endpoint can be referred to as a primary readout, because this assay has produced multiple assay endpoints where this one serves a reporter gene function. To generalize the intended target to other relatable targets, this assay endpoint is annotated to the dna binding intended target family, where the subfamily is basic leucine zipper.
Human liver HepG2 cells are transiently transfected with multiple reporter transcription units (MRTUs) in 6-well plates using FuGene 6 reagent (Roche; 3 ml FuGene/1 mg DNA). The MRTU constructs are regulated by a cis-regulating element (promoter). […] A major difference between the CIS and TRANS system is that in CIS activities of endogenous TFs are measured, whereas the TRANS assay evaluates changes in activities of exogenous, chimeric NR-Gal4 proteins. […] At the end of 24 hour incubation, total RNA was isolated using TriZol reagent (Invitrogen). The isolated RNA is then reverse-transcribed using oligo(dT) primer and Mo-MLV reverse transcriptase (Invitrogen) with DNAse I (Ambion) treatment for 30 min. The one-tenth of the produced cDNA was amplified by PCR using Taq DNA polymerase (Invitrogen) and two reporter sequence-specific primers. The PCR products were fluorescently labeled by primer extension with 6-arboxyfluorescein (6-FAM) 5'-labeled reporter sequence-specific primer (2 min at 95 C, 20 s at 68 C and 10 min at 72 C) and these products were digested with 5U of HpaI (New England Biolabs) for 2h at 37 C. The fragments were purified using Qiaquick PCR columns (Qiagen), analyzed on an ABI 3130xL genetic analyzer (Applied Biosystems) with peak positions identified by using a set of X-rhodamine (ROX)-labeled MapMarker1000 molecular weight standards (BioVentures). The raw capillary electrophoresis data was processed using Attagraph software (Attagene).
A word on the AC50: it is the concentration giving half of the maximal activity seen. `O=S(=O)(O)C(F)(F)C(F)(F)C(F)(F)C(F)(F)C(F)(F)C(F)(F)C(F)(F)C(F)(F)F`: the outcome was inactive and the AC50 was 24.7 µM (active) [middle of 9 runs].
With `COP(=S)(OC)Oc1ccc(SC)c(C)c1`, the concentration at half-maximal activity (AC50) was 15.5 µM (active).
On to `COC(=O)c1ccccc1CS(=O)(=O)NC(=O)Nc1nc(OC)cc(OC)n1`, for which the AC50 was 24.2 µM (active) and the compound was classed as inactive.
Consider `C#CCN1C(=O)COc2cc(F)c(N3C(=O)C4=C(CCCC4)C3=O)cc21`, for which the AC50 is 40.4 µM (active).
With `CCC(C)(C)C(=O)OC1=C(c2ccc(Cl)cc2Cl)C(=O)OC12CCCCC2`, the AC50 is 1.27 µM (active).
Consider `COP(=O)(OC)OC=C(Cl)Cl`, for which the AC50 was 35.7 µM (active).
In the case of `O=C(O)CCCOc1ccc(Cl)cc1Cl`, the call was inactive and the AC50 is 63.9 µM (active).
For `O=S1OCC2C(CO1)C1(Cl)C(Cl)=C(Cl)C2(Cl)C1(Cl)Cl` (stereo not given), the compound was called inactive.
`CCN(CC)C(=O)SCc1ccc(Cl)cc1`: the concentration at half-maximal activity (AC50) is 6.08 µM (active).
With `COc1nn(CSP(=S)(OC)OC)c(=O)s1`, the AC50 was 23.4 µM (active).
On to `Oc1cc(Cl)ccc1Oc1ccc(Cl)cc1Cl`, for which the concentration at half-maximal activity (AC50) was 5.97 µM (active) [middle of 7 runs] and the compound was classed as inactive.
As for `ClC1C(Cl)C(Cl)C(Cl)C(Cl)C1Cl` (stereo not given), the AC50 is 33.2 µM (active) and 26.2 µM (active); the outcome was inactive.
In the case of `Oc1ccc(Cl)cc1Cc1ccccc1`, the AC50 was 8.4 µM (active) [middle of 9 runs] and the compound was classed as inactive.
Take `CNC(=O)Oc1ccccc1OC(C)C`: the outcome was inactive.
Turning to `O=C(O)C(F)(F)C(F)(F)C(F)(F)C(F)(F)C(F)(F)C(F)(F)C(F)(F)F`, the AC50 was 84.7 µM (active) [middle of 4 runs].
As to `Cc1[nH]c(=O)n(C(C)(C)C)c(=O)c1Cl`, the AC50 is 20.1 µM (active).
Same read-out and setting: in the case of `CCCN(CCC)c1c([N+](=O)[O-])cc(C(F)(F)F)cc1[N+](=O)[O-]` it was 8.43 µM (active).
Consider `Cc1cc(C)nc(NC(=O)NS(=O)(=O)c2ccccc2C(=O)OC2COC2)n1`, for which the result was inactive.
As to `COC(=O)c1ccccc1S(=O)(=O)NC(=O)Nc1nc(C)nc(OC)n1`, the outcome was inactive and the AC50 was 31.3 µM (active).
Turning to `CCOc1nc(NC)nc(NC(=O)NS(=O)(=O)c2ccccc2C(=O)OC)n1`, the call was inactive.
The same measure, in the same setting: in the case of `COC(=O)c1ccccc1S(=O)(=O)NC(=O)N(C)c1nc(C)nc(OC)n1` it was “inactive”.
With `CC1(c2ccc(Oc3ccccc3)cc2)OC(=O)N(Nc2ccccc2)C1=O` (stereo not given), the AC50 is 1.61 µM (active).
Take `CC(C)(C)C(O)C(Oc1ccc(Cl)cc1)n1cncn1` (stereo not given): the AC50 was 4.01 µM (active) and the compound was called inactive.
Regarding `Clc1ccccc1-c1nnc(-c2ccccc2Cl)nn1`, the AC50 was 13.6 µM (active).
On the same count and under the same terms, next, `CCC(C)Nc1c([N+](=O)[O-])cc(C(C)(C)C)cc1[N+](=O)[O-]` (stereo not given): 8.79 µM (active); `CC(C)OC(=O)Nc1cccc(Cl)c1`: 21 µM (active); `O=C(Nc1ccccc1)Nc1cnns1`: 50 µM (active).
`CC1(C)C(C=C(Cl)Cl)C1C(=O)OC(C#N)c1ccc(F)c(Oc2ccccc2)c1` (stereo not given): the AC50 is 7.81 µM (active).
For `O=C(NC(=O)c1c(F)cccc1F)Nc1ccc(OC(F)(F)C(F)OC(F)(F)F)c(Cl)c1` (stereo not given), the AC50 is 13.8 µM (active).
Take `CCOCN(C(=O)CCl)c1c(C)cccc1CC`: the AC50 is 1.21 µM (active).
Turning to `CCOC1Oc2ccc(OS(C)(=O)=O)cc2C1(C)C` (stereo not given), the half-maximal activity concentration (AC50) is 9.79 µM (active).
The same measure, in the same setting: in the case of `CN1CSC(=S)N(C)C1` it was 21.7 µM (active).
